Data published in PubChem BioAssay AID764 (NMMLSC, 2007).
About 220 (0.12%) of roughly 190,000 compounds were called active. Another 2% or so got no clear call; they are omitted. This excerpt belongs to a sample that is enriched for actives. Unmarked numbers belong to inactive results.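 How the source made its calls: active means GTP binding at least 20 percentage points away from the 100% baseline, in either direction, so actives lie on both sides; inconclusive means Compound likely fluorescent itself, or too few beads counted; inactive means the rest.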

What follows are compounds tested against Ras-related C3 botulinum toxin substrate 1 (Homo sapiens) (UniProt P63000) (assay: GTP binding modulators of activated mutant Rac1, primary screen, biochemical, bead-based flow cytometry, multiplex, fluorescent GTP (AID 764)). Details: GST-Rac1 activated beads, at 10 µM, actives lie on both sides, 100% means binding = to untreated wells.
With `C/C(N)=C(/C#N)C(=O)COC(=O)C1CCN(C(=O)c2ccc(Cl)cc2)CC1` the percent activity (GTP binding) was 97%. For `O=C1CC(=O)Nc2cc(S(=O)(=O)N3CCN(c4cccc(C(F)(F)F)c4)CC3)ccc2N1`, the percent activity (GTP binding) was 93%. Work on `O=C(NCCOc1ccccc1F)Nc1ccc(Br)cc1` yielded a percent activity (GTP binding) of 93%. Work on `O=C(O)CCN(Cc1ccccc1)S(=O)(=O)c1c(Cl)cccc1Cl` yielded a percent activity (GTP binding) of 95%. For `CC(=O)NC1(c2ccc(F)cc2)CCN(C(=O)c2c(F)cccc2F)CC1`, the percent activity (GTP binding) was 92%. For `CC(C)N(Cc1nc(-c2ccc3c(c2)OCO3)no1)CC1CCC(=O)N1` (stereo not given), the percent activity (GTP binding) was 98%. `CCC(=O)N1c2ccccc2NC2=C(C(=O)CCC2)C1c1ccco1` (stereo not given) showed a percent activity (GTP binding) of 98%. For `O=C(O)c1ccc(/C=N/NC(=S)NCc2ccccc2)cc1`, the percent activity (GTP binding) was 94%. In the case of `COc1cccc(Cn2cnc3c([N+](=O)[O-])c(C)c(C)cc32)c1`, the percent activity (GTP binding) is reported as 96%. `COc1ccc(NS(=O)(=O)c2cc(NC(=O)C3CCCCC3)ccc2N2CCOCC2)cc1` gave a percent activity (GTP binding) of 96%. With `Cc1cccc(NC(=O)Nc2ccc3c(c2)OCO3)n1` the percent activity (GTP binding) was 97%. With `Cc1cc(C(=O)Cn2cnc3cc([N+](=O)[O-])ccc3c2=O)c(C)n1CC1CCCO1` (stereo not given) the percent activity (GTP binding) was 90%. With `COc1cc2c(C(=O)N3CCN(C)CC3)c(CSc3ccccc3)n(C)c2cc1Br` the percent activity (GTP binding) was 94%. With `CCOc1ccc(C(CC(=O)O)n2cnnn2)cc1OC` (stereo not given) the percent activity (GTP binding) was 91%. With `COc1ccc(CCNC(=O)CN(c2ccccc2)S(C)(=O)=O)cc1` the percent activity (GTP binding) was 97%. For `CCOC(=O)c1c(C)[nH]c(C2=NNC(=NC(C)COC)SC2)c1C` (stereo not given), the percent activity (GTP binding) was 97%. With `CCOc1ccc(N2C(=O)Nc3ccccc3C2(O)C(=O)NCc2ccco2)cc1` (stereo not given) the percent activity (GTP binding) was 99%. In the case of `O=C(O)/C=C/c1cn(Cc2ccccc2)nc1-c1cccs1`, the percent activity (GTP binding) is reported as 130% [activator] (active). `O=C(C1CC1)N1N=C2CCCCC2C1(O)C(F)(F)F` (stereo not given) showed a percent activity (GTP binding) of 96%. With `CCOc1ccc(CN2CCN(Cc3ccc(C)o3)CC2CCO)cc1` (stereo not given) the percent activity (GTP binding) was 96%. `O=C(O)c1cccc(NC(=O)c2cc(-c3cccc(Cl)c3)nc3ccccc23)c1` was tested, and the percent activity (GTP binding) was 93%. `COCCN(CCOC)S(=O)(=O)c1ccc(C(=O)Nc2nc3c(s2)CCc2ccccc2-3)cc1` was tested, and the percent activity (GTP binding) was 100%. For `Cc1cnc(C(=O)OCC(=O)N2CCc3ccccc32)cn1`, the percent activity (GTP binding) was 96%. Work on `Cc1ccc(-n2cc(CN(C)Cc3nccn3C)c(-c3cccc(C)c3)n2)cc1` yielded a percent activity (GTP binding) of 97%. Compound `COc1cc2sc(C)nc2cc1C` has a percent activity (GTP binding) of 95%. Work on `COC(=O)CN1C(=O)N/C(=C/c2ccc(OC)c(C)c2OC)C1=O` yielded a percent activity (GTP binding) of 96%. `CN1CCN(c2ccc(NC(=O)c3ccc4c(c3)OCCO4)cc2Cl)CC1` showed a percent activity (GTP binding) of 98%. `CCC(=O)Nc1ccc(Nc2nc(Cl)nc(Nc3ccc(NC(=O)CC)cc3)n2)cc1` was tested, and the percent activity (GTP binding) was 94%. Compound `Cc1ccc(NC(=O)C(=O)NCc2ccco2)c(C)c1` has a percent activity (GTP binding) of 98%. Compound `CCOc1ccc(Br)cc1S(=O)(=O)N1CCC(C(=O)O)CC1` has a percent activity (GTP binding) of 94%. `O=C(Nc1ccc(N2CCOCC2)cc1)c1ccc(-c2ccccc2[N+](=O)[O-])o1` was tested, and the percent activity (GTP binding) was 93%. Work on `Cn1cc(CN2CCCC(CO)C2)c(-c2ccc(Oc3ccccc3)cc2)n1` (stereo not given) yielded a percent activity (GTP binding) of 94%. `C/C(=N/N1CCN(Cc2cccc3ccccc23)CC1)c1cccnc1` was tested, and the percent activity (GTP binding) was 95%. `O=S(=O)(NCCc1ccc(F)cc1)c1cccc2cccnc12` showed a percent activity (GTP binding) of 96%. In the case of `CCNC(=O)c1ccc(OCC(=O)Nc2ccc(F)cc2)c(OC)c1`, the percent activity (GTP binding) is reported as 94%. With `CCOc1cc(NS(=O)(=O)c2ccc(OC)cc2)c(OCC)cc1NC(C)=O` the percent activity (GTP binding) was 97%. Compound `Cc1ccc(CC2CC(=O)N(c3nc(C)cc(C)n3)C2=O)cc1` (stereo not given) has a percent activity (GTP binding) of 97%. With `COC(=O)C1=C(C)NC(=O)CC1c1ccccc1OC` (stereo not given) the percent activity (GTP binding) was 99%. `COc1ccc(C(=O)COC(=O)c2nn(C)c(=O)c3ccccc23)c(OC)c1` gave a percent activity (GTP binding) of 92%. `Cc1ccc(CN(Cc2cccnc2)C(=S)Nc2cc(Cl)ccc2C)cc1` gave a percent activity (GTP binding) of 95%. Compound `Cc1ccc(SC(C)C(=O)NCc2ccc(F)cc2)cc1` (stereo not given) has a percent activity (GTP binding) of 94%. In the case of `O=C(CCNC(=O)Cn1ccc2ccccc2c1=O)NCCC1=CCCCC1`, the percent activity (GTP binding) is reported as 101%. In the case of `O=C(c1ccc2ccccc2n1)N1CCN(c2ccccc2Cl)CC1`, the percent activity (GTP binding) is reported as 95%. For `CSc1nsc(SC)c1NC(=O)OC1CCCCC1`, the percent activity (GTP binding) was 33% (active). For `COc1ccc(/C=C/C(=O)c2ccc(OC)cc2O)cc1`, the percent activity (GTP binding) was 96%. For `NC(=O)C1CCN(C(=O)COc2cccc3cccnc23)CC1`, the percent activity (GTP binding) was 95%. In the case of `C=CCN(CC=C)S(=O)(=O)c1ccc(C(=O)Nc2nc3c(s2)CCc2ccccc2-3)cc1`, the percent activity (GTP binding) is reported as 54% (active). `O=C(CSc1ccc(-c2ccco2)nn1)NCc1ccc2c(c1)OCO2` was tested, and the percent activity (GTP binding) was 96%. Work on `NS(=O)(=O)c1ccc(NC(=O)COC(=O)CCc2c[nH]c3ccccc23)cc1` yielded a percent activity (GTP binding) of 99%. For `CCOC(=O)/C(=N\Nc1ccccc1[N+](=O)[O-])c1csc(Nc2ccccc2)n1`, the percent activity (GTP binding) was 91%. Work on `Cn1cc(Cl)c(C(=O)NNC(=S)Nc2cccc(Cl)c2)n1` yielded a percent activity (GTP binding) of 91%. Compound `COC(=O)NNC1=CC(=O)CC(C)(C)C1` has a percent activity (GTP binding) of 97%. Work on `O=C(CN1CCSCC1)N/N=C/c1ccc(Cl)cc1` yielded a percent activity (GTP binding) of 95%. `Cn1cnnc1SCC(=O)NNC(=O)COc1ccc(Br)cc1` was tested, and the percent activity (GTP binding) was 98%. `C/C=C/c1ccc(OCC(O)CN2CCCCCCC2)c(OC)c1` (stereo not given) showed a percent activity (GTP binding) of 96%. Compound `CC1(C)OC(=O)C(=CSc2ccc(C(C)(C)C)cc2)C(=O)O1` has a percent activity (GTP binding) of 96%. With `Cc1cc(C)nc(Nc2ncn[nH]2)n1` the percent activity (GTP binding) was 96%. Work on `Cc1ccc(C)c(-n2cc(CN3CCN(C(=O)c4ncn[nH]4)CC3)c(-c3ccccc3)n2)c1` yielded a percent activity (GTP binding) of 95%. For `COc1ccc(/C=N/n2c(C)cc(C)cc2=O)cc1`, the percent activity (GTP binding) was 97%. In the case of `CCOC(=O)C(=Cc1ccccc1OC)C(=O)OCC`, the percent activity (GTP binding) is reported as 89%. `O=Cc1ccc(OCc2cn3ccccc3n2)cc1` showed a percent activity (GTP binding) of 97%. For `COc1ccc(/C=C/C(=O)c2cc(Br)ccc(=O)c2O)cc1`, the percent activity (GTP binding) was 78% (active). For `CN(C)N(C)C(=O)C(O)(c1ccccc1)c1ccccc1`, the percent activity (GTP binding) was 96%. `COc1cc(N2C(=O)c3ccccc3C2=O)c(Cl)cc1C(=O)OCC(=O)N1CCOCC1` was tested, and the percent activity (GTP binding) was 97%. `O=C(CP(=O)(c1ccccc1)c1ccccc1)N1CCOCC1` gave a percent activity (GTP binding) of 92%.
